Experimental findings from PubChem BioAssay (NCATS) are described below.

Results filed as inconclusive are left out. Activity calls are given as the source filed them. Unless noted, the call rests on the fitted dose curve; in most records, active means well fitted curve in the direction sought with a large enough effect; inconclusive means small, poorly fitted or top-dose-only effect, or another doubt; inactive means no such curve, though single readings can be large; an effect the other way counts as inactive or inconclusive.

The target in test [1] is Glutathione peroxidase 1 (Homo sapiens) (UniProt P07203). The experiment in a line: Primary qHTS Assay for Inhibitors of Recombinant Selenoprotein Glutathione Peroxidase 1 (GPX1) (AID 1845191). Further: nearly all actives have a fitted effect of over 65% in size. Further: potency means the concentration at half of the fitted maximal effect. On activity, negative = inhibition: on the % scale 0 is the no-effect control and ±100 the full control effect. The procedure, abridged: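 GR-coupled assay: compounds preincubated 30 min at room temperature with GPX1, then reaction started with CHP; final 10 nM GPX1, 1 mM GSH, 0.5 mM CHP, 0.5 mM NADPH, 100 nM GR, 0.01% BSA, pH 7.5 Tris buffer. NADPH fluorescence (340/450 nm) read at 0 and 15 min.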
(Quantitative high-throughput screening tests each substance at several concentrations.)

The target of test [2] is Phospholipid hydroperoxide glutathione peroxidase GPX4 (Homo sapiens) (UniProt P36969). The experiment in a line: Primary qHTS Assay for Inhibitors of Recombinant Selenoprotein Glutathione Peroxidase 4 (GPX4) (AID 1845192). Further: nearly all actives have a fitted effect of over 65% in size. Summed up: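 GR-coupled assay: recombinant GPX4 preincubated 30 min with compound at room temperature; final 200 nM GPX4, 1 mM GSH, 0.5 mM cumene hydroperoxide, 0.5 mM NADPH, 100 nM GR, 0.01% BSA, pH 7.5 Tris. NADPH fluorescence (340/450 nm) read at 0 and 15 min.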

A short description of test [3]: qHTS profiling for inhibitors of Plasmodium falciparum proliferation (AID 504749). Further: nearly all actives have a fitted effect of over 60% in size. Further: potency means the concentration at half of the fitted maximal effect.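 On activity, negative = inhibition: 0% = DMSO vehicle and full inhibition = artemisinin control.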 The note with it: P. falciparum in erythrocytes, SYBR Green DNA, 72 h. The procedure, abridged:
(§1)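 Readout was DNA-dye fluorescence from lysed cultures, ex 485/em 535 nm. Parasitized red cells had grown 72 h with compound; data scaled between 0.29 uM artemisinin and DMSO wells and corrected using vehicle-only plates.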

The next test has as its system 3D7. Described as above. The note with it: P. falciparum in erythrocytes, SYBR Green DNA, 72 h; series mostly up to 28.7 µM. The procedure, abridged: as §1
The next test relates to 7G8. Described as above. The note with it: P. falciparum in erythrocytes, SYBR Green DNA, 72 h; series mostly up to 28.7 µM. The procedure, abridged: as §1
Test [4] concerns the target Luciferin 4-monooxygenase (Photinus pyralis) (UniProt P08659). Nature of the test: Primary firefly luciferase (FLuc) qHTS assay for identification of artifact compounds. (AID 1845220). Further: nearly all actives have a fitted effect of over 60% in size. The procedure, abridged:
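Enzymatic FLuc inhibition assay: compounds pre-exposed to luciferin/ATP (10 uM each) for 15 min, then purified P. pyralis enzyme at 10 nM added. Read-out: luminescence at 5 min.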

The nature of test [5]: Primary fluorescence-based thiol-reactive (MSTI) qHTS assay for identification of artifact compounds. (AID 1845221).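 Further: thiol-reactive compounds lower the probe fluorescence signal; nearly all actives have a fitted effect of over 65% in size.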 The procedure, abridged: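 Reactivity toward the thiol probe MSTI (4 uM) is scored by fluorescence at Ex/Em 525/598 nm after 1 h at room temperature. Acetyl-MSTI and MSTI define the activity scale.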
Test [6] deals with Nanoluciferase (engineered Oplophorus gracilirostris luciferase). Nature of the test: Primary Nanoluciferase (NLuc) qHTS assay for identification of artifact compounds. (AID 1845222).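 Further: NLuc secreted into diluted conditioned medium of S16 cells; 0% = DMSO and -100% = no enzyme.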 Summed up: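 S16 cell supernatant NLuc, 1:55; cpds qHTS; 15 min RT dark; Nano-Glo substrate 1:100, 5 min; luminescence; Hill fit of % inhibition.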
The nature of test [7]: Primary redox qHTS assay for identification of artifact compounds. (AID 1845223).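 Further: 0% = DMSO and 100% = reference compound.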 Summed up: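 Amplex Red (25 uM) and HRP (250 mU/mL) in HBSS, with compounds for 15 min, then 250 uM DTT for 30 min, room temperature, dark. Fluorescence 525/598 nm read; normalized to DMSO and 10 uM DA3003; Hill fit.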
The target of test [8] is Cytochrome P450 3A4 (Homo sapiens) (UniProt P08684). The experiment in a line: qHTS for inhibitors of CYP3A4 against the NCATS DSHEA and TCM libraries (AID 1919971).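 Further: on the % scale 0 is the no-effect control and ±100 the full control effect; inhibition lowers luminescence from luciferin made by CYP3A4.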 Summed up:
(§2)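 Luminescent P450-Glo readout. Enzyme plus pro-luciferin substrate in manufacturer buffer (typically 100 mM KPO4); 15 min RT preincubation; 1x NADPH regenerating system, 30-45 min RT in the dark; detection reagent 30 min.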

The target of test [9] is Cytochrome P450 2D6 (Homo sapiens) (UniProt P10635). The experiment in a line: qHTS for inhibitors of CYP2D6 against the NCATS DSHEA and TCM libraries (AID 1919972). Further: on the % scale 0 is the no-effect control and ±100 the full control effect. Summed up: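 Steps: enzyme plus luciferin substrate dispensed; test substances pinned; 15 min RT; 1x NADPH regenerating solution added, 30–45 min RT protected from light; detection reagent, 30 min RT; luminescence measured. Minus-enzyme wells as background.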

Test [10] deals with Cytochrome P450 2C19 (Homo sapiens) (UniProt P33261). The experiment in a line: qHTS for inhibitors of CYP2C19 against the NCATS DSHEA and TCM libraries (AID 1919974).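 Further: luminescence from luciferin released by CYP2C19 oxidation of a pro-luciferin substrate; potency means the concentration at half of the fitted maximal effect.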 The note with it: CYP2C19 enzyme inhibition, luminescence qHTS. Summed up: as §2
The nature of test [11]: KB-3-1 P-gp reporter qHTS against the NCATS DSHEA and TCM libraries (AID 1919975). Further: 0% is about no effect. The procedure, abridged:
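Cell viability qHTS: 500 KB-3-1 cells/well, substances in titration, ~72 h, 37C; luminescent CellTiter-Glo read.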

A short description of test [12]: qHTS Counterscreen for compound interference against the NCATS DSHEA and TCM libraries (AID 1919978).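 Further: compounds preincubated with 1 µM D-luciferin or buffer before detection reagent; % of control where 0% means no effect.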 The note with it: firefly luciferase detection reagent interference, luminescence. The procedure, abridged:
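Interference check: test samples were incubated with D-luciferin (final 1 uM) or buffer only for 15 min, room temperature, in a qHTS titration up to 39.8 uM, then developed with detection reagent and read by luminescence.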

Test [13] in a line: Dual reporter qHTS for agonist of Pregnane X Receptor (hPXR) against the NCATS DSHEA and TCM libraries: Fluorescence readout (AID 1920058). Further: 0% is about no effect. The procedure, abridged: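 hPXR-Luc HepG2 cells (2000/well) in phenol red-free medium with charcoal-stripped FBS attached for 5 h, then were exposed to compounds for about 24 h at 37 °C. Viability was read by CellTiter-Fluor fluorescence (Ex/Em 405/540 nm) after 1 h.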

The target of test [14] is Nuclear receptor subfamily 1 group I member 2 (Homo sapiens) (UniProt O75469). The experiment in a line: Dual reporter qHTS for antagonist of Pregnane X Receptor (hPXR) against the NCATS DSHEA and TCM libraries: Luminescence Readout (AID 1920060).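 Further: HepG2 cells carrying hPXR luciferase reporter stimulated with rifampicin at 2 µM; 0% is about no effect.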 The procedure, abridged:
(§3)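 Antagonist mode: rifampicin 2 uM final co-added with compounds to hPXR-LucHepG2 cells for 24 h at 37C. Viability by CellTiter-Fluor, Ex/Em 405/540 nm, 1 h; reporter by ONE-Glo luminescence.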

Test [15] can be described thus: Dual reporter qHTS for antagonist of Pregnane X Receptor (hPXR) against the NCATS DSHEA and TCM libraries: Fluorescence Readout (AID 1920061). Further: 0% is about no effect. Summed up: as §3
Test [16] concerns the target Nuclear receptor subfamily 1 group I member 2 (Homo sapiens) (UniProt O75469). Nature of the test: Dual reporter qHTS for agonist of Pregnane X Receptor (hPXR) against the NCATS DSHEA and TCM libraries: Luminescence readout (AID 1920059). Further: 0% is about no effect. The procedure, abridged: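 hPXR-Luc HepG2 cells, 2000/well in 5% charcoal-stripped FBS medium, attached 5 h, then exposed 24 h at 37C to compounds. Viability by CellTiter-Fluor, then luciferase luminescence with ONE-Glo.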

The nature of test [17]: qHTS drug screen for cell cycle checkpoint inhibitors in PARPi-resistant BRCA-mutant ovarian cancer cell lines. (AID 1963452; calls by dose curve). The note with it: PEO1/OlaR viability, CellTiter-Glo luminescence, 96 h, stronger effect = lower value. Summed up: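 PEO1, PEO4 and PEO1/OlaR ovarian cancer cells, 600 per well, exposed 96 h at 37C to a dilution series. Viability read by CellTiter-Glo luminescence, normalized to DMSO and empty wells; activity summarized as Z-AUC.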

[18] abbreviates: at 28.7 µM (top of the series), parasite line A.
[19] abbreviates: at 28.7 µM (top of the series), parasite line B.
The mark [20] stands for this setting: at 12.8 µM (top of the series), parasite line A.
Setting [21] is: at 12.8 µM (top of the series), parasite line B.

Chain of Phospholipid hydroperoxide glutathione peroxidase GPX4 (Homo sapiens) (P36969 whole entry, looked up): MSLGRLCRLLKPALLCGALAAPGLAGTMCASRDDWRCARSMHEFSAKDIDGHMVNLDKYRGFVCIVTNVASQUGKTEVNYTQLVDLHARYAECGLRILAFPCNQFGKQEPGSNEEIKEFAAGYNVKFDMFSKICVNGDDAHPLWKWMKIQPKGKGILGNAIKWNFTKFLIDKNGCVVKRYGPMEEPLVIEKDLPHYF
Chain of Nuclear receptor subfamily 1 group I member 2 (Homo sapiens) (O75469 whole entry, looked up): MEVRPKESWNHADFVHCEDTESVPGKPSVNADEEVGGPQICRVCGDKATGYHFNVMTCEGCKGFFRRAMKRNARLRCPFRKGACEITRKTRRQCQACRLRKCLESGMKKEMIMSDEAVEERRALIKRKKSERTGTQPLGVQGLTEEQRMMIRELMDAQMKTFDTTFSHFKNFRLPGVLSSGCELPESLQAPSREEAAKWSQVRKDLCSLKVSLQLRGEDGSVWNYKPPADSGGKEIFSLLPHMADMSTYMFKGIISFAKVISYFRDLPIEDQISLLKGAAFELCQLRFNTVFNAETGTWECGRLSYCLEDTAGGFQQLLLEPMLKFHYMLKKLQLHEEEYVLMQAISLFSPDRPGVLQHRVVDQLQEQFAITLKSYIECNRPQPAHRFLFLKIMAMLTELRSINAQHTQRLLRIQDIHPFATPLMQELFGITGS
Chain of Glutathione peroxidase 1 (Homo sapiens) (P07203 whole entry, looked up): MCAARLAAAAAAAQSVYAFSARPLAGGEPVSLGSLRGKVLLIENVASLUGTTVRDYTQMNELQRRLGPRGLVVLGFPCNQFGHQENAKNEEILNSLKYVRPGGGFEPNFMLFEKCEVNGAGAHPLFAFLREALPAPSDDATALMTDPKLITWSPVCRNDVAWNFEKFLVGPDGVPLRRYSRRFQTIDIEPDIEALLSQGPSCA
Chain of Cytochrome P450 3A4 (Homo sapiens) (P08684 whole entry, looked up): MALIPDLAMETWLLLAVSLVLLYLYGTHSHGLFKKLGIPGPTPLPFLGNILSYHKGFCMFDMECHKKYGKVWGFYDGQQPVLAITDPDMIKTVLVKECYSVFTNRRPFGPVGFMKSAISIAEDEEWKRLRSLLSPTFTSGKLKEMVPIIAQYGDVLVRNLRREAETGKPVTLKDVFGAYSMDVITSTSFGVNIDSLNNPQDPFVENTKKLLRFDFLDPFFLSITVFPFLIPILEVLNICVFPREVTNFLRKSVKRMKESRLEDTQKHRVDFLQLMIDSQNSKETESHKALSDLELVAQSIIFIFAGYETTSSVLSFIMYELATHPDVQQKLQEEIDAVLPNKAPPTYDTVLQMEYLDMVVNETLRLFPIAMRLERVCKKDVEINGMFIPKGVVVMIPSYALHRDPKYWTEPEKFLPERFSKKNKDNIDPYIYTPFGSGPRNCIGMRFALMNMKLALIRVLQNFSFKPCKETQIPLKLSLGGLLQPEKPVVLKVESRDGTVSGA
Chain of Cytochrome P450 2D6 (Homo sapiens) (P10635 whole entry, looked up): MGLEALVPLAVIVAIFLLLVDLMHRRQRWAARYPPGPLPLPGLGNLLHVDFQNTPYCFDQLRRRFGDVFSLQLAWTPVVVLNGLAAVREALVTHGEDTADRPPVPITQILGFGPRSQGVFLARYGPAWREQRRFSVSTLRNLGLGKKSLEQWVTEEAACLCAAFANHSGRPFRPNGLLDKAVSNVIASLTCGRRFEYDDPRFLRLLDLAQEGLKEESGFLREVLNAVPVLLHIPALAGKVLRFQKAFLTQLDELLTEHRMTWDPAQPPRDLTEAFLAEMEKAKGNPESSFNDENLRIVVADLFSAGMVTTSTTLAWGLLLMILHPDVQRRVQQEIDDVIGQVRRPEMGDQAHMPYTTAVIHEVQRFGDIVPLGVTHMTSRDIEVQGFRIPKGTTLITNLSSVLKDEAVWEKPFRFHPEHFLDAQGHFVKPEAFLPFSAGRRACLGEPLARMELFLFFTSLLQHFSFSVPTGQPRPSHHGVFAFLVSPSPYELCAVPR
Chain of Cytochrome P450 2C19 (Homo sapiens) (P33261 whole entry, looked up): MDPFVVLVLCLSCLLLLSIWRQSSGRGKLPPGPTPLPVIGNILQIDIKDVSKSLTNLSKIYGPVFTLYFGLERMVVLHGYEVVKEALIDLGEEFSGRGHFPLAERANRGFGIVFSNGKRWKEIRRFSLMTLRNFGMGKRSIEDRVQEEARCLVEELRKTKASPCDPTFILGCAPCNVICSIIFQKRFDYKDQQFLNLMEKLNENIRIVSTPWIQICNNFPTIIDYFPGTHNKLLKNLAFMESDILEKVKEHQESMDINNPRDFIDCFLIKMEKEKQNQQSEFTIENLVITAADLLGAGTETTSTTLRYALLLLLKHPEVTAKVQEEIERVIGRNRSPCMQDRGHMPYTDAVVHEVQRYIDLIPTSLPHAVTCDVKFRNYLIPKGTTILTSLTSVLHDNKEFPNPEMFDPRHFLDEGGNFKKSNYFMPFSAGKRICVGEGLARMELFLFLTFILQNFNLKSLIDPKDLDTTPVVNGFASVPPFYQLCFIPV

As to `c1ccc2sc(SN3CCOCC3)nc2c1`, the Potency in [1] is 20.2 µM (active); in the test with 7G8, 11.2 µM (active). In addition, the Potency entry (in test [2]; with 3D7) was “inactive” in each case. Moreover, the activity, negative = inhibition in test [3] (setting [18]) is -12.8% (inactive).
Regarding `CCCCCCCCCCCC(=O)[O][Sn]([CH2]CCC)([CH2]CCC)[O]C(=O)CCCCCCCCCCC`, the Potency entry (in test [1]; in the test on 3D7; in the test with 7G8) was “inactive” each time. Besides, the activity, negative = inhibition in test [3] (setting [18]) was -9.86% (inactive); in test [3] (setting [19]), -5.91% (inactive).
`O=C1/C(=C/c2ccsc2)CC/C1=C\c1cccs1`: the Potency entry in test [2] was “inactive”.
With `O=C1CN(/N=C/c2ccc([N+](=O)[O-])o2)C(=O)N1`, in test [2], the Potency entry is “inactive”.
`CCCCCC[C@@H](O)C/C=C\CCCCCCCC(=O)O`: the Potency result (in test [1]; in the test on 3D7; with 7G8) was “inactive” in each case. The activity, negative = inhibition in test [3] (setting [18]) was -10.4% (inactive); in test [3] (setting [19]), -8.48% (inactive).
For the compound `O=C(O)c1ccccc1Nc1cccc(C(F)(F)F)c1`, the Potency entry (in test [1]; in [2]; in the test on 3D7; in the test on 7G8) was “inactive” in each case. Moreover, the activity, negative = inhibition is -6.43% (inactive) in test [3] (setting [18]) and 10.3% (inactive) in test [3] (setting [19]).
On to `Cc1c(Nc2ncccc2C(=O)O)cccc1C(F)(F)F`, for which the Potency result (in test [1]; in test [2]; in the test on 3D7; in the test on 7G8) was “inactive” in each case. Also, the activity, negative = inhibition in test [3] (setting [20]) was 7.85% (inactive); in test [3] (setting [21]), -2.62% (inactive).
As for `O=C(CCCCCN1CCN(c2ccccc2-c2ccccc2)CC1)NC1CCCc2ccccc21` (stereo not given), in test [2], the Potency entry is “inactive”.
As to `CC(=O)c1ccc(OCC(=O)N2CCCCC2)cc1`, the Potency result in [2], in [4] and in test [6] was “inactive” throughout. Further, the outcome in test [5] and in test [7] was inactive.
For `Nc1ncnc2c1ncn2[C@@H]1O[C@H](COP(=O)(O)CP(=O)(O)OP(=O)(O)O)[C@@H](O)[C@H]1O`, the Potency entry in [2] is “inactive”.
On the same count and under the same terms, under `O=C1NCc2c1c1c3ccccc3[nH]c1c1[nH]c3ccccc3c21` stands “inactive”.
Regarding `O=C(O)CCCC[C@@H]1CCSS1`, the Potency result in [2] was “inactive”.
As for `C[S+](CC[C@H](N)C(=O)O)C[C@H]1O[C@@H](n2cnc3c(N)ncnc32)[C@H](O)[C@@H]1O` (stereo not given in full), the outcome in [8], in test [9], in test [11], in test [13], in test [14] and in [15] was inactive. Also, the Potency in [10] is 3.98 µM (active). Also, the max response in test [12] was -4.63% (inactive).
With `O=C(O)c1cc(O)c(O)c(O)c1`, the compound was called inactive in test [8], in [9], in [11], in test [13], in test [16] and in test [14]. Besides, the compound was classed as inactive in test [15]. Also, the Potency in [10] is 3.55 µM (active). Moreover, the max response in test [12] is -2.87% (inactive).
Turning to `CC[C@H]1OC(=O)[C@H](C)[C@@H](O[C@H]2C[C@@](C)(OC)[C@@H](O)[C@H](C)O2)[C@H](C)[C@@H](O[C@@H]2O[C@H](C)C[C@H](N(C)C)[C@H]2O)[C@](C)(O)C[C@@H](C)C(=O)[C@H](C)[C@@H](O)[C@]1(C)O`, the Z-AUC in test [17] was 1.12 (inactive); in test [17] (measured here: PEO1 parental Z-AUC), 0.909; in test [17] (measured here: PEO4 Z-AUC) it was 1.27.
Turning to `O=C(O)Cc1ccc(-c2ccccc2)cc1`, the activity, negative = inhibition in test [3] (setting [20]) is 2.72% (inactive); in [3] (setting [21]), -2.57% (inactive).
